Consider 14 molecules from PubChem BioAssay (NCI).

Compounds without any hit were thinned out: in the full panel of roughly 79,000, 15% have a hit. A number with no mark means an inactive call. Calls of active or inactive are those of the source. Rule as the data show it: active = growth inhibition above about 70%; inactive = the rest.

This assay is described as follows: NCI Yeast Anticancer Drug Screen. Data for the rad50 strain (AID 155).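 Also: 0% = growth of vehicle-only cultures of the same strain.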 The settings on record: S. cerevisiae rad50 strain growth inhibition, active compounds read high. How it is done:
Growth inhibition of yeast strains with defined genetic alterations is measured as a screen for potential anti-cancer activity. Selected strains with alterations in DNA damage repair or cell cycle control were exposed to compounds and growth inhibition was measured relative to vehicle treated controls. The strain used in this assay is rad50

Setting [1] is: at 5.0 µM (retest, dose inferred, filed as 0.5).
The mark [2] stands for this setting: at 50.0 µM (retest, dose inferred, filed as 5.0).

As for `Clc1c2ccccc2cc2cccnc12`, the growth inhibition by setting is: under setting [1], 17%; under setting [2], 90% (active); (at 50.0 µM) 50.2%.

For `CC(C)n1nnc2c3ccccc3c3ccccc3c21`, the growth inhibition was 3% under setting [1], 11% under setting [2] and -7.5% (at 50.0 µM).

Take `Cc1cc(NC(=S)SCc2ccc3c(c2)OCO3)ccc1Br`: the growth inhibition is, setting by setting: under setting [1], 38%; under setting [2], 98% (active); (at 50.0 µM) 89.7% (active).

Turning to `CC(C)(C)C(=O)CC(Cc1nccc2ccccc12)c1ccco1` (configuration not stated), the growth inhibition under setting [1] was -3%, the growth inhibition under setting [2] was 94% (active) and the growth inhibition (at 50.0 µM) is 98.7% (active).

For `CCOC(=O)c1c(C)[nH]c(C(=O)C(N)C(=O)OCC)c1C` (configuration not stated), the growth inhibition under setting [1] is 8%, the growth inhibition under setting [2] was -3% and the growth inhibition (at 50.0 µM) was 98% (active).

Regarding `CCO/N=C1\CCCCC1SS(=O)(=O)O` (configuration not stated), the growth inhibition is -5% under setting [1], 11% under setting [2] and 40.5% (at 50.0 µM).

Consider `CCC[CH2][Sn]([CH2]CCC)([O]C(=O)c1cc(F)cc(F)c1)[O][Sn]([CH2]CCC)([CH2]CCC)[O]C(=O)c1cc(F)cc(F)c1`, for which the growth inhibition reads like this: under setting [1], 48%; under setting [2], 88% (active); (at 50.0 µM) 83% (active).

On to `Fc1ccc(NC(=S)SCc2ccccc2)cc1`, for which the growth inhibition is 4% under setting [1], 16% under setting [2] and 68.3% (at 50.0 µM).

In the case of `CC(=O)OC1CCC2(C)C(CCC3C2CCC2(C)C4CCC32OC(=O)C4CC(=O)O)C1` (configuration not stated), the growth inhibition is 3% under setting [1], 36% under setting [2] and 86.6% (active) (at 50.0 µM).

`Cc1cc(C)n2nc(N)c(C#N)c2c1C#N`: the growth inhibition was -2% under setting [1], 1% under setting [2] and 17.2% (at 50.0 µM).

Turning to `Nc1ccc(C(=O)N/C(=C\c2ccc3c(c2)OCO3)c2nc3ccccc3s2)cc1`, the growth inhibition was 23% under setting [1], 99% (active) under setting [2] and 97.2% (active) (at 50.0 µM).

Turning to `Cc1ccc[n+](CC(=O)C2CCC3C4CC=C5CC(O)CCC5(C)C4CCC23C)c1` (configuration not stated), the growth inhibition runs as follows: under setting [1], 2%; under setting [2], 28%; (at 50.0 µM) 95.4% (active).

Consider `O=C1c2ccccc2C(=O)C2(C(c3ccccc3)c3ccccc3)N=NCC12` (configuration not stated), for which the growth inhibition reads like this: under setting [1], -5%; under setting [2], 15%; (at 50.0 µM) 4.15%.

Take `CC1=C(C(=O)Nc2ccc([N+](=O)[O-])cc2)C(c2ccccc2F)C(C(=O)Nc2ccc([N+](=O)[O-])cc2)=C(C)N1`: the growth inhibition runs as follows: under setting [1], 19%; under setting [2], 19%; (at 50.0 µM) 56.4%.
